For some assays here: Potency and affinity values are given separately.
How the values were obtained:
Design in all cases: scale not given: direction of the effect not stated beside the values
[1] = biological target: Protein translocase subunit SecA (Escherichia coli (strain K12)) (UniProt P10408); test: Assay to Identify E. coli SecA ATPase Inhibitors; format: functional; details: 30 µM
[2] = biological target: T1, Ubiquitin-activating enzyme e1, putative (Leishmania donovani (strain BPK282A1)) (UniProt E9BSI1); test: Leishmania donovani Ubiquitin Activating Enzyme (LdE1); format: functional; details: 30 µM
T1 sequence (whole entry): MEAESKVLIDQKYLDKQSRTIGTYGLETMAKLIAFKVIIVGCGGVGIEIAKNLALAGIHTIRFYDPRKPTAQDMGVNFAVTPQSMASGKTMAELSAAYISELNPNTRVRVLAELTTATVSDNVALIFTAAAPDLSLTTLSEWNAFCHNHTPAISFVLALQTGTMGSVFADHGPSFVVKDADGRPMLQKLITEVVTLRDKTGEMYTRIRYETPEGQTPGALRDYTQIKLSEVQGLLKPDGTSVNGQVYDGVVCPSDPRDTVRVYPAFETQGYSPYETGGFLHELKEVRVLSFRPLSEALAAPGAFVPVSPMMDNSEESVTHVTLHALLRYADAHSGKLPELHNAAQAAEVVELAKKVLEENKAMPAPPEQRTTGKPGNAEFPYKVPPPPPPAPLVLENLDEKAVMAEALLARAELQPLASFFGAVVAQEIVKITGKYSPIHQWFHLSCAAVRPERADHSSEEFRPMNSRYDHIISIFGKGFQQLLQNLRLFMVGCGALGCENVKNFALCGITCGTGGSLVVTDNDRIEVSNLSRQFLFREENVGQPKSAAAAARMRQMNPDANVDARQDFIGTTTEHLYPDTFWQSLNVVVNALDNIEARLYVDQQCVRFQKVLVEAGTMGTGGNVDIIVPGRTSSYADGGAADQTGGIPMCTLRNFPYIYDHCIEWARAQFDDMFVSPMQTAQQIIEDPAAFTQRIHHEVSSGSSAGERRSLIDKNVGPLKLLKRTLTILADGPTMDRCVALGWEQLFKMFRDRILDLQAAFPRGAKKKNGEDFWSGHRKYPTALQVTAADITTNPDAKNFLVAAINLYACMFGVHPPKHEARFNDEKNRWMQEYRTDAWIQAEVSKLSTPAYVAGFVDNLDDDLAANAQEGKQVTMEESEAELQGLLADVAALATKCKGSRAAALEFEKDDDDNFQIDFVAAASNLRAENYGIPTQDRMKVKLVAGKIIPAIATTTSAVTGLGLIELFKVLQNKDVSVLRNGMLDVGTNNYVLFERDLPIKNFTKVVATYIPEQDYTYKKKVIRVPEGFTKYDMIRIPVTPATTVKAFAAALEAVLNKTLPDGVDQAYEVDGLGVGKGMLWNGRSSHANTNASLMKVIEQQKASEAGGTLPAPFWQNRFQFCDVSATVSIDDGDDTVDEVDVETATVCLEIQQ

[3] = biological target: Sialic acid-binding Ig-like lectin 9 (Homo sapiens) (UniProt Q9Y336); test: Hs-Siglec9 ALPHAscreen SOP 20170721; details: 10 µM
[4] = tested on: Trypanosoma cruzi; test: Trypanosoma cruzi phosphomannomutase and mannose-1-phosphate guanylyltransferase assay; format: functional; details: 10 µM
[5] = biological target: T2, Arginase-2, mitochondrial (Homo sapiens) (UniProt P78540); test: in vitro enzyme assay to detect the production of urea directly proportional to the activity of Arginase II; format: functional; details: 33.3 µM; further: in the data most compounds retested in dose-response had high values
T2 sequence (whole entry): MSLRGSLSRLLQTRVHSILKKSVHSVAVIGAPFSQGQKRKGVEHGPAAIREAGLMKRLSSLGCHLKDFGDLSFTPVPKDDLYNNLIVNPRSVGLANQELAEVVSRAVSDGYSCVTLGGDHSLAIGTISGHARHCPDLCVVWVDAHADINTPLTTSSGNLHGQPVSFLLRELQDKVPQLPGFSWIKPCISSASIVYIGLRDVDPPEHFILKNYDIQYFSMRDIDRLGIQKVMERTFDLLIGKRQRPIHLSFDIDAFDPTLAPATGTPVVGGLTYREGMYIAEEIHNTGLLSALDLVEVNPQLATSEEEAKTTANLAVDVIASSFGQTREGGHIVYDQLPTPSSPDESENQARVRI

[6] = biological target: T3, Proteasome subunit beta (Trypanosoma cruzi) (UniProt O96673); test: Trypanosoma cruzi proteasome chymotrypsin-like activity (TcProtChymo) assay.; further: in the data most compounds retested in dose-response had high values; format: functional; details: 9.37 µM
T3 sequence (whole entry): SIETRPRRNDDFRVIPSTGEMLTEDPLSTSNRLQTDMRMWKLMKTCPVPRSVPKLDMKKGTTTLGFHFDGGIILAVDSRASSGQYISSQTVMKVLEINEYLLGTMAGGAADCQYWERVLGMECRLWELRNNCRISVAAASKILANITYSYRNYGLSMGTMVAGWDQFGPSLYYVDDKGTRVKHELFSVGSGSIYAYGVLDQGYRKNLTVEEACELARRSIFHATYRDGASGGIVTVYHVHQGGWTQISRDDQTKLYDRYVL

[7] = species: Homo sapiens; test: To identify inhibition of the IFN signalling (Jak-Stat) pathway via expression of an eGFP reporter gene under the control of an IFN-stimulated response element (ISRE) containing MxA promoter.; format: functional; details: 30 µM
[8] = biological target: T4, Tyrosyl-tRNA synthetase, putative (Trypanosoma cruzi (strain CL Brener)) (UniProt Q4DSP6); test: Trypanosoma cruzi tyrosyl tRNA synthetase (TcYRS) _High Tyrosine SOP; format: functional; details: 30 µM; further: in the data most compounds retested in dose-response had high values
T4 sequence (whole entry): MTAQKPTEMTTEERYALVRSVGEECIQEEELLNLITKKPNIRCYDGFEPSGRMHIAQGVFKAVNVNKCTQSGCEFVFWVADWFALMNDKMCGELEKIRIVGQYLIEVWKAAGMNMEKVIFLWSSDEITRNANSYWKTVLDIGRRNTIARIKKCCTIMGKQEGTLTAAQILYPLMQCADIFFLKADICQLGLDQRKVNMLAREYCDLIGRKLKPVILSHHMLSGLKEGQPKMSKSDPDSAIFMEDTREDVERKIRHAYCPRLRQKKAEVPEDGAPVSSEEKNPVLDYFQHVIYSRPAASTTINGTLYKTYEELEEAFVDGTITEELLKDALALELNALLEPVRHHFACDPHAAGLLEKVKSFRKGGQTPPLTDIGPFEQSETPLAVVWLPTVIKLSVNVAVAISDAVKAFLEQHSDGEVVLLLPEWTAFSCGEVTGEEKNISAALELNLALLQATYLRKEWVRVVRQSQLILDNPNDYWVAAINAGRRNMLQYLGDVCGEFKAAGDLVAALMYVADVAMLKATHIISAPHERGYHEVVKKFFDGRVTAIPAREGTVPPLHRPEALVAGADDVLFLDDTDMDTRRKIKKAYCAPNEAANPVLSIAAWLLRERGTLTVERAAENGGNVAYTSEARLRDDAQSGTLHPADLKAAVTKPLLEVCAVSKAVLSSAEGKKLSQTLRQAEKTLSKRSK

[9] = biological target: T4, Tyrosyl-tRNA synthetase, putative (Trypanosoma cruzi (strain CL Brener)); test: Trypanosoma cruzi tyrosyl tRNA synthetase (TcYRS) SOP; format: functional; details: 30 µM
[10] = biological target: Chromo domain-containing protein 1 (Saccharomyces cerevisiae (strain ATCC 204508 / S288c) (Baker's yeast)) (UniProt P32657); test: ScCHD-1 Enzyme Inhibition Assay; format: functional; details: 30 µM; further: in the data most compounds retested in dose-response had high values
Chromo domain-containing protein 1 (Saccharomyces cerevisiae (strain ATCC 204508 / S288c) (Baker's yeast)), sequence (P32657 whole entry, the tested form may be a part): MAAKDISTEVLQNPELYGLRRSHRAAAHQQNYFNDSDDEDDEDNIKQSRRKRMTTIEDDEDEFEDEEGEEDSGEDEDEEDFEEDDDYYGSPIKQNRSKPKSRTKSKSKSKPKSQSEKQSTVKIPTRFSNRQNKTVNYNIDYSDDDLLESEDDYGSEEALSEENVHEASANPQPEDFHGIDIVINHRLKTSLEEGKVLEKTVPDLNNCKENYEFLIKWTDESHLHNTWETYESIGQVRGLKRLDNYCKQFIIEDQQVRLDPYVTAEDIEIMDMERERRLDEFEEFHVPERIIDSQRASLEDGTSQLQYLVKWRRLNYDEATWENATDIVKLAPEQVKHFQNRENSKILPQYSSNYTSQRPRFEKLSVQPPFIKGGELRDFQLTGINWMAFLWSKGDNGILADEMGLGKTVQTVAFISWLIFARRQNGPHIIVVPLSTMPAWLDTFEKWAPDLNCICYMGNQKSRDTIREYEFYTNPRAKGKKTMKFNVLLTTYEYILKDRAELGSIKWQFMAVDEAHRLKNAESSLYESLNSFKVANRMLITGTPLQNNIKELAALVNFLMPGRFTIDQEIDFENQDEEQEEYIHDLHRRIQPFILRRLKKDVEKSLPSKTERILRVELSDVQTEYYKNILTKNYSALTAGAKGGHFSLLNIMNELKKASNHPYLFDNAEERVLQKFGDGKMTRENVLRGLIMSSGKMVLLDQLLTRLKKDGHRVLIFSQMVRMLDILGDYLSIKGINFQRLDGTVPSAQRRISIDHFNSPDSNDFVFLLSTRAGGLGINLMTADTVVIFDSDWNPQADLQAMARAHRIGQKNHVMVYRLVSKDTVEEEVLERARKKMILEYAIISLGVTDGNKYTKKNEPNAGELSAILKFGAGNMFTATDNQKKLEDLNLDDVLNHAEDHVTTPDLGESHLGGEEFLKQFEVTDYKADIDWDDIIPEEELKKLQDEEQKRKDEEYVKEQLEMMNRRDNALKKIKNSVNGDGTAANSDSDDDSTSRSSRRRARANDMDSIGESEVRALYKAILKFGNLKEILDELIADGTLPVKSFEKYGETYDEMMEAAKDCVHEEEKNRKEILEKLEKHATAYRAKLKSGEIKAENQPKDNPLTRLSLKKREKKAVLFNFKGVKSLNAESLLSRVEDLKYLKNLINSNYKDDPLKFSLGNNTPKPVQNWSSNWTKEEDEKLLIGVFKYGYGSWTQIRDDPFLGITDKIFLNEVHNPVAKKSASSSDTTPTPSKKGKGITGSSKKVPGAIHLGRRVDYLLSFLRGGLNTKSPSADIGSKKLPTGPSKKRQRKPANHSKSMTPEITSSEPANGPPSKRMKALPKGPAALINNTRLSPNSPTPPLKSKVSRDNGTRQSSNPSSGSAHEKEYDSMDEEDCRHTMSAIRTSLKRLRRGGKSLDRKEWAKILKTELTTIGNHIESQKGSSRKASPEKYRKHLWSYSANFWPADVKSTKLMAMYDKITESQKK

Sialic acid-binding Ig-like lectin 9 (Homo sapiens), sequence (Q9Y336 whole entry): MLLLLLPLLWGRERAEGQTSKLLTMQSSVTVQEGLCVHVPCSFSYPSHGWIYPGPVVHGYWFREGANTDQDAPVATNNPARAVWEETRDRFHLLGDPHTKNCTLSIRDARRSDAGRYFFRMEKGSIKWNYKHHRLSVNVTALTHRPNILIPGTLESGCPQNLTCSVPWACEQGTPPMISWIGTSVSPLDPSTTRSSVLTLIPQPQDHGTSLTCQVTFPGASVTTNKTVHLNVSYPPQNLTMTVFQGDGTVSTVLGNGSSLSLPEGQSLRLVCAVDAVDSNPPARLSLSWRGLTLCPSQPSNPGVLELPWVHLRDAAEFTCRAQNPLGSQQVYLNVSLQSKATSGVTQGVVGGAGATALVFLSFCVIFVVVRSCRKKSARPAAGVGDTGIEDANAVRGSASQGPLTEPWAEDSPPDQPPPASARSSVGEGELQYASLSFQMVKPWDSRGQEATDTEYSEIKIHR
Protein translocase subunit SecA (Escherichia coli (strain K12)), sequence (P10408 whole entry): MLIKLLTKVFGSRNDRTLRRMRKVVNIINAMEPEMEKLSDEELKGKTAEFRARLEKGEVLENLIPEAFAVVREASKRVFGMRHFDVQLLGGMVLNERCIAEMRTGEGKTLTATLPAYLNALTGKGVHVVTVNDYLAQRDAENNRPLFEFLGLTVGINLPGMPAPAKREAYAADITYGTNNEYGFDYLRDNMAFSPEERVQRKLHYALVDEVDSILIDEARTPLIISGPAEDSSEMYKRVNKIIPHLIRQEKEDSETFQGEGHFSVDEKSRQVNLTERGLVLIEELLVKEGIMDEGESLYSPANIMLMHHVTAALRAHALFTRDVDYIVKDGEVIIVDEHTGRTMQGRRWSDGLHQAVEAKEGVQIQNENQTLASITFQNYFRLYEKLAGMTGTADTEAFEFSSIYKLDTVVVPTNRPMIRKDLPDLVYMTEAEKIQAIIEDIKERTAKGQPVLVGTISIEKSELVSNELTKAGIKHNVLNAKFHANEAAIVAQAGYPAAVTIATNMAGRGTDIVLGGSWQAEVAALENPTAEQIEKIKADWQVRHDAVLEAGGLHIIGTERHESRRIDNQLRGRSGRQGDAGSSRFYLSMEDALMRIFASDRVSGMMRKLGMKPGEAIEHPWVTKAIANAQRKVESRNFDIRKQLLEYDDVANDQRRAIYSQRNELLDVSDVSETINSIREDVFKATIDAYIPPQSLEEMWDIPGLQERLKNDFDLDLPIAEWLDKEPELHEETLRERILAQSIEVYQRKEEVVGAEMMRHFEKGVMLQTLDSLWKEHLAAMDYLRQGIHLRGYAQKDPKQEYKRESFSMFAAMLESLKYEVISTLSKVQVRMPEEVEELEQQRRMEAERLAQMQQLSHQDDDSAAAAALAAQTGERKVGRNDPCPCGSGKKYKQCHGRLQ

Structure (SMILES)	Percent Effect [1] [%]	Percent Effect [2] [%]	Percent Effect [3] [%]	Percent Effect [4] [%]	Percent Effect [5] [%]	Percent Effect [6] [%]	Percent Effect [7] [%]	Percent Effect [8] [%]	Percent Effect [9] [%]	Percent Effect [10] [%]
CCOC(=O)N1CCN(C(=O)c2sc(-c3ccccc3F)nc2C)CC1	-2.12	5.41	6.21	0.097	30.4	13.5	-3.93	4.79	14.6	-4.07
CC(C)N1CC(C(=O)NCc2ccnc(-n3cccn3)c2)CC1=O (stereo not given)	-1.72	12.8	-8.26	0.469	8.2	3.33	25.3	5.26	13.2	-3.04
Cc1cccc(-c2noc(CN3CCc4nn(C)c(=O)cc4C3)n2)c1	-3.9	16	1.97	-0.201	3.55	0.424	14.8	-5.79	-15.4	4.01
Cc1ccc(-c2nc(CN3CCCC3Cn3cc(C)cn3)no2)cc1 (stereo not given)	-2.04	5.33	2.03	4.02	-8.43	22.6	12.1	1.58	10.3	-12
CC1CN(CC(=O)NC2CCCC2)CCN1c1ccc2nncn2n1 (stereo not given)	-1.74	12.8	1.41	0.0939	4.1	15.8	12.2	7.18	20.5	-1.24
O=C(C1=CCCCC1)N1CCC2(CC1)COC(COc1ccccn1)C2 (stereo not given)	-4.78	9.09	2.76	-0.292	-0.405	18.1	-0.0236	3.68	17.9	-3.36
CN(Cc1ccsc1)C(=O)CN1CCOC(Cn2cccn2)C1 (stereo not given)	-9.25	7.79	-1.67	-1.49	-0.615	-3.51	19.9	0	-16.5	-7.08
CN1CCOC(CNC(=O)CCCOCCc2ccccc2)C1 (stereo not given)	-3.33	17.9	-5.99	9.86	3.28	9.13	19.5	4.31	22.9	-6.94
O=C(CCCOc1ccccc1Cl)N1CCCC(n2cncn2)C1 (stereo not given)	-2.02	5.13	-18.2	6.1	-13.9	-5.03	-5.2	1.44	6.02	0.499
c1cnnc(N2CCCC2CNCc2nc(-c3ccsc3)no2)c1 (stereo not given)	-4.07	-23.1	-7.35	9.11	-6.15	0.256	-10.2	5.26	6.02	-1.74
CCc1cc(C(=O)N2CCCC2c2nc(C)c(F)c(O)n2)on1 (stereo not given)	1.86	17.3	-9.03	0.197	-3.54	16.1	26.2	3.17	10	-19.6
